PubChem BioAssay
Calls of active or inactive are those of the source.

Assays:
[1] = target: Albumin (Bos taurus) (UniProt P02769); assay: bovine serum albumin binders on microarray, profiling panel, artefact control for SMM control protein annotation, biochemical, small-molecule microarray, Alexa647 label, 635/667 nm fluorescence (AID 1118); conditions: BSA-A647 binding, fluorescence 635 nm, higher = more signal;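 further: score merges 667 nm emission intensity and signal-to-noise per printed compound spot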
Chain of Albumin (Bos taurus) (P02769 whole entry, looked up): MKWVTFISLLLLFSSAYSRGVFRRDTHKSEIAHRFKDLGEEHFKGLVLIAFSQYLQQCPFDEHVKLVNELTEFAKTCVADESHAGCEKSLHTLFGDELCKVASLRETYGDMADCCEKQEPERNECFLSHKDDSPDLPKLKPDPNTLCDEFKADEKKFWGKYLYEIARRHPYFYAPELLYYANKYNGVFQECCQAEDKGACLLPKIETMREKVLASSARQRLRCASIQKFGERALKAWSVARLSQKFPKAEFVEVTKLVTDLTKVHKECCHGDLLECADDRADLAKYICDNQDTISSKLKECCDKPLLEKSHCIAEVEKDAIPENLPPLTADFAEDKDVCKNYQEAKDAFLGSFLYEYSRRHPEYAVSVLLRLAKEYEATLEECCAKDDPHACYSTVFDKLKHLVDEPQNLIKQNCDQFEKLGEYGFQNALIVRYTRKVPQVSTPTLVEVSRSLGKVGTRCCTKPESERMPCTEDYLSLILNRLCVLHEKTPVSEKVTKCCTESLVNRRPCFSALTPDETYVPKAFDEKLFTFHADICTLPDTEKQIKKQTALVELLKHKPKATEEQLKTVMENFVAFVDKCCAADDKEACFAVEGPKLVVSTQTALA

[2] = small-molecule microarray binders of probe aXIP, primary screen, biochemical, NeuroSMM set, 635/667 nm fluorescence (AID 1119); conditions: higher = more signal, called active from +8 up or from −8 down;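 further: probe is the protein aXip251-270 applied at 1 µg/mL to compound-printed slides; binding of probe to printed compounds measured as 667 nm fluorescence plus signal to noise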
[3] = small-molecule binders of probe aNOTCH3, primary screen, biochemical, small-molecule microarray, 635/667 nm fluorescence (AID 1120); conditions: higher = more signal;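 further: probe is a biotin-tagged antibody raised against NOTCH3 rather than NOTCH3 protein; score merges spot fluorescence near 667 nm with spot signal to noise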
[4] = small-molecule binders of probe aNOTCH2, primary screen, biochemical, small-molecule microarray, 635/667 nm fluorescence (AID 1121); conditions: higher = more signal;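 further: score merges feature fluorescence read at 667 nm with its signal to noise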
[5] = target: Carbonic anhydrase 2 (Homo sapiens) (UniProt P00918); assay: CAII small-molecule binders, profiling panel, biochemical, small-molecule microarray, Alexa647-labelled CAII (AID 1122); conditions: CAII-A647 binding fluorescence, higher = more signal
[6] = COS7 lysate on small-molecule microarray, probe aHis, 635 nm (AID 1123); conditions: COS7 cell lysate, fluorescence, higher = more signal;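 further: z-score combines 667nm fluorescence intensity with signal-to-noise per printed compound spot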
[7] = compound binding in COS7 lysate, probe aLAP1, primary screen, cell lysate, small-molecule microarray (AID 1124); conditions: probe aLAP1, fluorescence, higher = more signal;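 further: lysate comes from COS7 cells expressing LAP1 and is applied at 0.3 µg/mL; score merges spot fluorescence near 667 nm with signal-to-noise over triplicate slides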
[8] = test system: Sam68 (KHDRBS1); assay: Sam68 small-molecule binders, primary screen, biochemical, small-molecule microarray, 635 nm fluorescence (AID 1125); conditions: small-molecule microarray binding, higher = more signal;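 further: score merges 667 nm channel intensity with signal to noise over triplicate slides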
[9] = test system: Chordin-like protein 2 (CHRDL2); assay: CHRDL2 small-molecule binders, primary screen, biochemical, small-molecule microarray, 635 nm fluorescence (AID 1126); conditions: small-molecule microarray binding, fluorescence 635 nm; higher = more signal;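 further: printed compound slides probed with Chrdl2 protein at 4 µg/mL for 1 h at 4 C; score merges 667 nm emission intensity with signal to noise over three replicate slides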
[10] = target: Concanavalin-A (Canavalia ensiformis) (UniProt P02866); assay: ConA small-molecule binders, primary screen, artefact control for SMM control protein annotation, biochemical, small-molecule microarray, Alexa647 label, 635 nm (AID 1127); conditions: ConA-A647 binding fluorescence, higher = more signal;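 further: z combines 667 nm emission intensity with signal-to-noise across three replicate slides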
Chain of Concanavalin-A (Canavalia ensiformis) (P02866 whole entry, looked up): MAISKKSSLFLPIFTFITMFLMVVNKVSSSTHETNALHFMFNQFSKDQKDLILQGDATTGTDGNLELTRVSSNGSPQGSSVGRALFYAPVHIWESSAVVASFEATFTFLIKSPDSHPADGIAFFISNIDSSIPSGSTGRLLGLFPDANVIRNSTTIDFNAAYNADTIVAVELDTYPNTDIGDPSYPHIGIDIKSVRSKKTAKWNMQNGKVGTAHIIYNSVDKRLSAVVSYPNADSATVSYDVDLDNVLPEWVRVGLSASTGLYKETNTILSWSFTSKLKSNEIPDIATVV

Row | SMILES | composite z-score [1] | composite Z-score [2] | composite z-score [3] | composite z-score [4] | composite z-score [5] | composite z-score [6] | composite z-score [7] | composite z-score [8] | composite z-score [9] | composite z-score [10]
1 | CC(C)C[C@H]1NC(=O)[C@@]23C(=O)N[C@@H](Cc4ccccc4)C2[C@H](C)[C@@]2(C)O[C@H]2C3/C=C/C/C=C\CNC(=O)[C@H](Cc2ccccc2)NC1=O (stereo not given in full) | -0.188 | -0.311 (inactive) | -0.0377 | -0.115 | 0.254 | 0.19 | -0.108 | 0.791 | 0.696 | 0.205
2 | COCCOC(=O)N1C(=O)[C@@]2(c3cc(C#Cc4ccc(OC)cc4)ccc31)[C@H](c1ccc(O)cc1)N1[C@H](c3ccccc3)[C@H](c3ccccc3)OC(=O)[C@H]1[C@@H]2C(=O)NC[C@H](O)c1ccccc1 | 0.298 | 0.434 (inactive) | 0.385 | -0.0878 | 0.317 | 1.04 | 0.693 | 1.29 | 0.374 | 1.17
3 | CC(C)C(=C=CC[C@@H](O)c1ccccc1OCCO)CCO | 0.0824 | -0.519 (inactive) | -0.0311 | -0.115 | 0.374 | -0.501 | -0.412 | 0.615 | 0.0551 | 0.542
4 | [N-]=[N+]=Nc1ccccc1[C@H]1OC(c2ccc(OCCCO)cc2)=N[C@@]1(Cc1ccccc1)C(=O)O | 0.59 | -0.001 (inactive) | 0.196 | -0.146 | 0.344 | 1.64 | 0.0378 | 1.31 | -0.392 | 0.619
5 | CCOC(=O)C1=CCC(c2ccccc2)N(S(=O)(=O)CC[Si](C)(C)C)C1 (stereo not given) | -0.149 | 0.0503 (inactive) | -0.392 | -0.188 | -0.35 | -0.177 | -0.0394 | -0.717 | 0.165 | -0.0238
6 | CC1CC/C=C\[C@H]2OC34C=CCN(C(C)(C)C)C(=O)[C@H]3N(CCCCCCO)C(=O)[C@@H]4C2C(=O)O1 (stereo not given in full) | -0.805 | -0.358 (inactive) | -0.295 | -0.114 | 0.932 | 0.178 | 0.843 | -0.281 | -1.07 | -0.239
7 | O=C(NCc1ccccc1)[C@@H]1c2ccccc2C(=O)N(CC23CC4CC(CC(C4)C2)C3)[C@H]1c1ccc(CO)cc1 | 0.438 | 1.23 (inactive) | -0.274 | -0.265 | 0.467 | 0.813 | 1.17 | 1.28 | 0.452 | 1.1
8 | CC(C)(C)OC(=O)CC[C@]1(C(=O)NCC(O)CO)COC(c2ccc(OCCCO)cc2)=N1 (stereo not given in full) | 0.693 | 0.0333 (inactive) | 0.0425 | -0.106 | 0.828 | 2.68 | -0.45 | 0.949 | -1.53 | 0.504
9 | COc1ccc([Si](C)(C)[C@@H]2[C@@H](CCO)O[C@]3(C(=O)N(Cc4ccc(N5C(=O)COc6ccccc65)cc4)c4ccccc43)[C@H]2C)cc1 | 0.671 | -0.539 (inactive) | 0.305 | -0.0924 | 0.59 | 1.55 | 0.844 | 1.33 | 0.106 | 1.07
10 | [N-]=[N+]=NCc1ccccc1[C@@H]1OC(c2ccc(OCCCO)cc2)=N[C@]1(CCS(=O)(=O)c1ccccc1)C(=O)NCc1ccccc1 | 0.732 | 0.0035 (inactive) | 0.946 | 0.257 | 0.694 | 1.89 | 1.77 | 1.3 | 0.518 | 1.11
11 | CCOC(=O)[C@H]1C/C=C/C[C@H](C(=O)OCC)C(=O)O[C@H]2[C@@H](OC)O[C@H](CO)[C@@H](OC(=O)Nc3cccc(F)c3)[C@@H]2OC1=O | 0.407 | 0.46 (inactive) | 1.06 | 0.0593 | 0.66 | 1.86 | 0.903 | 1.19 | 0.306 | 0.189
12 | CCCC=C(CCC)[C@@H](NC(=O)Oc1ccc(F)cc1)c1ccc(C(=O)OC)cc1 | 0.673 | -0.594 (inactive) | 0.209 | -0.0817 | 0.31 | 1.9 | 0.0052 | 1.19 | -0.813 | 0.977
13 | C=C(CCCC)C(=O)CC[C@H](OC(=O)c1cccnc1)c1ccccc1OCCO | 0.287 | 1.71 (inactive) | -0.0345 | -0.161 | 0.268 | 0.232 | 0.259 | -0.546 | 0.335 | 0.277
14 | C[N+](C)(C)CCCC[C@@H]1NC(=O)[C@@H]2C[C@H](C(=O)NCCCCCN)[C@H](c3cccc(OCCO)c3)N2C1=O | 0.924 | 0.0926 (inactive) | -0.0744 | 0.0292 | 0.832 | 2.08 | -0.207 | 1.32 | -0.633 | 0.929
15 | CC(C)[C@@H](CO)NC(=O)[C@H]1[C@@H](c2ccccc2)N(c2ccccc2)O[C@@H]1C | 0.595 | 0.365 (inactive) | -0.0573 | -0.162 | 0.459 | 0.46 | 0.145 | -0.238 | 0.207 | -0.271
16 | COc1ccc([Si](C)(C)[C@H]2[C@H](CCO)O[C@@]3(C(=O)N(Cc4ccc(N5C(=O)COc6ccccc65)cc4)c4ccccc43)[C@@H]2C)cc1 | 0.373 | 0.485 (inactive) | -0.241 | -0.176 | -0.05 | 0.303 | -0.0122 | 0.504 | -1.13 | -0.116

Row | SMILES | composite z-score [1] | composite Z-score [2] | composite z-score [3] | composite z-score [4] | composite z-score [5] | composite z-score [6] | composite z-score [7] | composite z-score [8] | composite z-score [9] | composite z-score [10]
17 | CN(C)C(=O)[C@]1(Cc2ccccc2CN=[N+]=[N-])N=C(c2ccc(OCCCO)cc2)O[C@@H]1c1ccccc1CN=[N+]=[N-] | 0.933 | -0.384 (inactive) | 0.442 | -0.0508 | 0.545 | 2.72 | 0.751 | 1.32 | -0.223 | 0.758
18 | C=CCC(OC(C)=O)[C@@H]1[C@@H](N(Cc2ccc(-c3cccc(C(F)(F)F)c3)o2)C(=O)Cc2ccc(F)cc2)c2cc(OCCCO)ccc2N1C(=O)Cc1ccc(OC)cc1 (stereo not given in full) | -0.0141 | -0.105 (inactive) | -0.0918 | -0.124 | -0.498 | -1 | -0.348 | -3.75 | 0.149 | -1.29
19 | O=C1O[C@@H](c2ccccc2)[C@@H](c2ccccc2)N2[C@@H](c3ccc(OCCO)cc3)[C@]3(C(=O)Nc4ccccc43)[C@@H](C(=O)NC[C@H](O)c3ccccc3)[C@H]12 | 0.393 | 0.312 (inactive) | 0.0519 | -0.0649 | 0.549 | 1.67 | 0.759 | 0.989 | 0.895 | 0.999
20 | C=CCOC(=O)[C@@H]1[C@H]2C(=O)O[C@H](c3ccccc3)[C@H](c3ccccc3)N2[C@H](c2ccc(OCCOC(=O)[C@@H]3C[C@@H]4C(=O)N[C@@H](CCCC[N+](C)(C)C)C(=O)N4[C@@H]3c3cccc(OCCO)c3)cc2)[C@@]12C(=O)Nc1ccc(I)cc12 | 0.769 | 0.516 (inactive) | 0.0257 | -0.0666 | 0.46 | 1.9 | 0.0596 | 1.29 | 1.21 | 1.19
21 | C=CCNC(=O)[C@@H]1[C@H]2C(=O)O[C@H](c3ccccc3)[C@H](c3ccccc3)N2[C@H](c2ccc(OCCO)cc2)[C@@]12C(=O)Nc1ccc(C#CCCO)cc12 | 0.495 | 0.858 (inactive) | 0.999 | 0.403 | 0.659 | 2.62 | 0.906 | 1.29 | 1.15 | 1.15
22 | COc1ccc([Si](C)(C)[C@H]2[C@H](CCn3cc([C@H](O)c4ccccc4)nn3)O[C@@]3(C(=O)N(Cc4cccc(N5CCOC5=O)c4)c4ccccc43)[C@@H]2C)cc1 | -0.0478 | -0.01 (inactive) | -0.0068 | -0.301 | 0.0191 | 0.178 | -0.49 | 1.07 | 0.528 | 0.958
23 | CC(CO)N1C(=O)[C@@H]2C3C(=O)OCCC/C=C\[C@H]3OC23C=CCN(c2ccc4ccccc4c2)C(=O)[C@@H]13 (stereo not given in full) | 0.611 | -0.0775 (inactive) | -0.219 | -0.115 | 0.0684 | -0.519 | -0.377 | -0.704 | -0.535 | -0.172
24 | C=CCNC(=O)[C@H]1[C@@H]2C(=O)O[C@@H](c3ccccc3)[C@@H](c3ccccc3)N2[C@@H](c2ccc(OCCO)cc2)[C@]12C(=O)Nc1ccc(C#CC3=CCCCC3)cc12 | 0.17 | 0.0758 (inactive) | -0.0933 | -0.0703 | 0.338 | 0.999 | 0.272 | 1.31 | 0.105 | 0.994
25 | CCCC[C@@H]1C[C@H]1[C@@H](NC(=O)c1ccco1)c1ccc(Cl)cc1 | 0.796 | -0.0717 (inactive) | 0.193 | -0.0164 | 0.637 | 1.99 | 0.65 | 1.33 | -0.414 | 1.07
26 | CCOC(=O)C[C@H]1[C@H](OC(=O)c2cc3ccccc3oc2=O)[C@@H](NC(=O)C2CCCCC2)c2cc(OCCCO)ccc2N1C(=O)c1ccccc1 | 0.266 | -0.275 (inactive) | 0.281 | -0.0482 | 0.274 | 0.112 | -0.0802 | 1.04 | 0.438 | 0.282
27 | C=C[C@H](COC(C)=O)N(C(=O)OC(C)(C)C)S(=O)(=O)c1ccc(Br)cc1 | -0.19 | -0.526 (inactive) | 0.704 | 0.463 | 0.162 | 0.216 | 0.0842 | 0.355 | 0.55 | 0.193
28 | COCCCN1C(=O)[C@@]2(c3ccc([N+](=O)[O-])cc3)CC(=O)N(C3CCCCC3)[C@@H]2c2ccc(CO)cc21 | -0.132 | 0.0221 (inactive) | -0.207 | -0.153 | -0.277 | 0.143 | -0.322 | 0.134 | 0.778 | 0.734
29 | CC(C)(C)OC(=O)CC[C@@]12N=C(c3ccc(OCCCO)cc3)O[C@@H]1c1ccccc1N(CCS(=O)(=O)c1ccccc1)C2=O | -0.458 | 0.733 (inactive) | 0.106 | -0.179 | 0.73 | 1.59 | 0.184 | 0.461 | 0.623 | 1.14
30 | CCCCCN1CC=CC23O[C@@H]4/C=C\CCCOC(=O)C4[C@H]2C(=O)N(CCCO)[C@@H]3C1=O (stereo not given in full) | 0.433 | -0.0981 (inactive) | -0.095 | -0.104 | 0.689 | 1.82 | 1.04 | 0.798 | -0.343 | 0.256
31 | CC1CC/C=C\[C@H]2OC34C=CCN(Cn5nnc6ccccc65)C(=O)[C@H]3N(C(CO)C(C)C)C(=O)[C@@H]4C2C(=O)O1 (stereo not given in full) | 0.568 | -0.0775 (inactive) | -0.0647 | -0.14 | 0.662 | 2.23 | 0.549 | 0.272 | -0.89 | -0.43
32 | CN1C(=O)C2C=CC(C(O)c3cc(C(F)(F)F)cc(C(F)(F)F)c3)N(N3CCCCC3)C2C1=O (stereo not given) | 0.712 | 2.11 (inactive) | 0.0488 | -0.0467 | 0.551 | 1.79 | -0.33 | 1.08 | -0.672 | 0.768
